Where a name gives a salt, the structure may show the parent alone.
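Also: Hoechst-stained nuclei counted by automated confocal imaging of four fields per well in 384-well plates, with the robust Z-score based on the per-plate DMSO median and robust SD.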

The experiment concerns HeLa. The experiment can be described thus: nuclear count per well, robust Z-score vs DMSO; higher = more cells (less toxicity). The settings on record: 10 µM; 6 h.
Take `CN1CCC(=C2c3ccccc3C=Cc3ccccc32)CC1`: the “nuclear count per well” value was -0.305.

Regarding `Cc1ccc(C(=O)c2ccc(CC(=O)O)n2C)cc1` [Tolmetin sodium dihydrate], the “nuclear count per well” value is 0.866. For the compound `CC(C)NCC(O)COc1ccc(COCCOC(C)C)cc1` (configuration not stated) [Bisoprolol Fumarate], the “nuclear count per well” value is 0.523. With `Cc1ccc(C(=O)c2cc(O)c(O)c([N+](=O)[O-])c2)cc1` [Tolcapone] the figure was -0.498; with `O=C(O)CCC/C=C\CC1C(O)CC(O)C1/C=C/C(O)COc1cccc(Cl)c1` (configuration not stated) [Cloprostenol], -0.538; with `S=c1[nH]cnc2nc[nH]c12` [Mercaptopurine Hydrate], -0.0295.

In the case of `COc1c(C)c2c(c(O)c1C/C=C(\C)CCC(=O)O)C(=O)OC2` [Mycophenolic acid], the “nuclear count per well” value is -1.57. The same measure for `COc1cccc2c1C(=O)c1c(O)c3c(c(O)c1C2=O)C[C@@](O)(C(=O)CO)C[C@@H]3O[C@H]1C[C@H](N)[C@@H](O)[C@H](C)O1`: -8.97; for `COc1ccc2cc1Oc1ccc(cc1)C[C@H]1c3cc(c(OC)cc3CCN1C)Oc1c(OC)c(OC)cc3c1[C@H](C2)N(C)CC3` [Tetrandine]: 1.11; for `CN(C)CCC=C1c2ccccc2CCc2ccccc21`: 0.438. As for `CCS(=O)(=O)CCn1c([N+](=O)[O-])cnc1C` [Tinidazole], the “nuclear count per well” value was -1.65. The same measure for `CC/C(=C(\c1ccccc1)c1ccc(OCCN(C)C)cc1)c1ccccc1` [Tamoxifen Citrate]: 0.359.

`CCCCCCCCCCCCC/C=C/[C@@H](O)[C@H](CO)NCCCCCCCC` [C8 Ceramine]: the “nuclear count per well” value was determined as 0.668. `CCCCCC[C@@H]([C@@H](C)O)n1cnc2c(N)ncnc21`: the “nuclear count per well” value was -0.102. Regarding `c1ccc(-c2ccc(CNc3nc(-c4ccccn4)nnc3-c3ccccc3)cc2)cc1`, the “nuclear count per well” value is -1.94. In the case of `COc1cc(NC(C)CCCN)c2ncccc2c1` (configuration not stated) [Primaquine Phosphate], the “nuclear count per well” value was -0.145. `CC(C)C[C@H](NC(=O)[C@H](Cc1ccccc1)NC(=O)c1cnccn1)B(O)O` [Bortezomib]: the “nuclear count per well” value was -2.87.

Turning to `CS(=O)(=O)c1ccc(C(=O)Nc2ccc(Cl)c(-c3ccccn3)c2)c(Cl)c1` [Vismodegib (GDC-0449)], the “nuclear count per well” value was -1.68.

Take `Cc1cc(C)cc(OCC2CNC(=O)O2)c1` (configuration not stated) [Metaxalone]: the “nuclear count per well” value was -0.471. With `CCc1nc(N)nc(N)c1-c1ccc(Cl)cc1` [Pyrimethamine] the figure was 0.643. The same measure for `CCN(CCO)CCCC(C)Nc1ccnc2cc(Cl)ccc12` (configuration not stated) [Hydroxychloroquine]: 0.845; for `Cc1ccsc1C(=CCCN1CCC[C@@H](C(=O)O)C1)c1sccc1C`: 1.09; for `CCCCCCc1ccc(O)cc1O` [Hexylresorcinol]: -0.222. As for `O=C1CC2(CCCC2)CC(=O)N1CCCCN1CCN(c2ncccn2)CC1`, the “nuclear count per well” value amounted to 0.271. With `O=[N+]([O-])c1cccc2c(Br)[nH]nc12` [Bromo-7-nitroindazole] the figure was -0.0311; with `CC(=O)N[C@@H](CSC/C=C(\C)CC/C=C(\C)CCC=C(C)C)C(=O)O` [Acetyl (N)-s-farnesyl-l-cysteine], -0.988; with `CCC(C)C(COC(Cc1ccccc1)C(=O)NC(CCS(C)(=O)=O)C(=O)OC(C)C)NCC(N)CS` (configuration not stated), 0.367.
